# MITF TRPM1 HTS = increases MITF-driven TRPM1 promoter luciferase signal. SK-MEL-5 TRPM1-promoter luciferase, 24 h; % of positive control, neutral wells = 0. activation, % at 12.5 µM. 300,000 compounds, 0.75% hits. AID 588334;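 active = mean activation of at least 80% with every replicate also reaching 80%; inconclusive = mean reaches 80% but some replicate falls short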;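 note: 0% = neutral control wells and 100% = parthenolide positive control wells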
# esBAF inh = blocks esBAF chromatin remodeling in mouse ES cells; reporter increase, % at 12.5 µM; Bmi1-luciferase knock-in reporter, 24 h; 100% = twice the neutral-well signal; 350,000 compounds, 2% hits; AID 602393; in the data active = activation above about 40%; inconclusive = no clear call, values can overlap the other calls;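 note: 0% = median of the plate's neutral control wells and 100% = double that signal; a rise in the Bmi1 reporter signal indicates esBAF inhibition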
# FGF22 binding = shifts melting point of recombinant human FGF22 | Q9HCT0 | recombinant FGF22 thermal shift, SYPRO orange fluorescence; percent of sucrose octasulfate shift, DMSO zero | activity (Tm shift, normalised), % at 9.99 µM | 340,000 compounds, 1.5% hits | AID 651658;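 active = mean Tm shift, scaled 0 neutral to 100 positive control, at about 1.3% or above, every replicate too, limit read from the data; inconclusive = no clear call, values can overlap the other calls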
# Target sequence (Q9HCT0 whole entry, looked up): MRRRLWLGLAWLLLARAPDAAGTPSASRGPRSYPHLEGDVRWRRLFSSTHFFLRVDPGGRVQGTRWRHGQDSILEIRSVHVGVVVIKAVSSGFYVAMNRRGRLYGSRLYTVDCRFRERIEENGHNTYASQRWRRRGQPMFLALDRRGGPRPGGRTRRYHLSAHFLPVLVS
# Wnt bcat act = Wnt/beta-catenin pathway activation. AID 743398. Wnt/beta-catenin reporter cell assay, activator, plate reader. 300,000 compounds, 1.2% hits. activation, % at 9.35 µM; in the data active = activation above about 30%, passing the limit was not always enough; inconclusive = no clear call, values can overlap the other calls;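 note: 0% = neutral control wells and 100% = positive control wells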
# SMARCA2 act = increases SMARCA2 function in MMTV reporter cells. activation, % at 9.1 µM. 370,000 compounds, 1% hits. MG213 cells, MMTV-luciferase reporter, dexamethasone, overnight; in the data active = activation above about 7.8%;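 note: 0% = vehicle wells and 100% = reference activator wells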
# MLL AF4-AF9 inh = MLL-AF4/AF9 protein interaction inhibition. 350,000 compounds, 0.47% hits. inhibition, % at 10 µM. AID 651704. AlphaScreen, biotin-AF4 peptide binding to FLAG-AF9;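 active = every replicate reaching a set inhibition limit, whatever the replicate mean, cut at about 25% in these data; inconclusive = mean inhibition reaches that limit but some replicates miss it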;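 note: 0% = plate neutral control median and 100% = total signal loss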
# * hit, by the source's call; ? = inconclusive; nt = no result given. Rows were chosen to be rich in hits. Some 4.3% of all compounds tested hit in one or more screens of this group.
SMILES,MITF TRPM1 HTS,esBAF inh,FGF22 binding,Wnt bcat act,SMARCA2 act,MLL AF4-AF9 inh
O=C(Oc1cccc(-n2cnnn2)c1)c1ccco1,-9,nt,nt,nt,-3,nt
C=CC[C@@]1(C(=O)OC)N=C(c2ccc(OCCCO)cc2)O[C@@H]1c1ccccc1,nt,nt,-1,nt,nt,1
COc1ccc2c3c([nH]c2c1)[C@@H](CO)N(Cc1ccccc1F)CC31CCN(CC2CC2)CC1,nt,nt,0,nt,nt,10
COc1cccc(NC(=O)Nc2ccc3c(c2)OCO3)c1,67,61*,0,40*,2,-8
CCCC(=O)Nc1ccc2c(c1)OC[C@H](C)N(CC1CCOCC1)C[C@H](C)[C@H](OC)CN(C)C2=O,nt,2,nt,nt,nt,-3
O=C(Nc1ccon1)c1ccc(Cl)s1,0,25,nt,nt,1,nt
Cc1ccc(/C=C(\C#N)C(=O)NCC2CCCO2)o1 (stereo not drawn),10,13,0,78*,2,0
O=[N+]([O-])c1ccc(S(=O)(=O)N2CCN(c3ccccn3)CC2)cc1,nt,4,43*,-6,-4,1
COc1ncccc1-c1nnn(-c2ccccc2)n1,nt,5,0,53*,8,4
O=C1c2ccccc2/C(=C\C#Cc2ccccn2)N1c1ccccc1,95*,36,0,18,-4,nt
CC(C)c1ccc2c(c1)C(c1ccc(N3CCOCC3)cc1)=NNC(c1cccs1)=N2,nt,65*,nt,12,5,nt
COc1ccc(-n2c(CNC(=O)COc3ccc(Cl)cc3Cl)n[nH]c2=S)cc1,-7,nt,43*,-1,0,-10
COc1ccc2c3c(n(C)c2c1)[C@H](CO)NCC31CN(Cc2ccccc2F)C1,nt,nt,0,nt,nt,54*
C[C@H](CO)N1C[C@H](C)[C@H](CN(C)Cc2ccc(-c3ccccc3)cc2)Oc2c(NC(=O)C3CC3)cccc2C1=O,nt,-1,0,nt,nt,3
COc1ccc(-n2ncc3c(NCc4cccnc4)ncnc32)cc1,68,55*,0,43*,3,-3
CC(=O)Nc1cccc(-n2nnc(SCC(=O)c3ccccc3)n2)c1,nt,36,0,60*,6,1
COc1ccccc1NC(=O)Nc1ccc(C(=O)N2CCCCC2)cc1,111*,37,0,15,8,1
COc1ccc2c3c(n(C)c2c1)[C@H](CO)N(C(=O)C1CCCC1)CC31CCN(Cc2cccc(F)c2)CC1,nt,nt,0,nt,nt,26*
CC=Cc1ccc2n(c1=O)C[C@H]1[C@H](CO)[C@@H](C(=O)NCC3CC3)[C@@H]2N1Cc1ccccc1F (mixture of isomers),nt,3,0,nt,nt,3
Cc1cccc(N2CCN(C(=O)c3ccccn3)CC2C)c1 (stereo not drawn),13,nt,43*,-2,-4,1
NS(=O)(=O)c1ccc(NC(=O)COc2ccc(Cl)cc2)cc1,-4,-6,0,-1,0,-4
COc1cccc(-c2nc(-c3ccccc3)[nH]c(=O)c2C#N)c1,-9,-11,nt,-1,-2,nt
C=CCSc1nnc(NC(=O)c2ccc3c(c2)OCCO3)s1,nt,-26,0,2,-1,-2
COc1cccc(Nc2c(Nc3cccc(OC)c3)c(=O)c2=O)c1,-2,-6,0,-4,1,-26
CCN(N=O)c1ccc(C=C2C=Cc3ccccc32)cc1,97*,nt,1,41*,-3,5
SMILES,MITF TRPM1 HTS,esBAF inh,FGF22 binding,Wnt bcat act,SMARCA2 act,MLL AF4-AF9 inh
Cc1cccc(C(=O)Nc2ccc3ccccc3c2)c1,64,47*,0,22,3,-4
O=C(OC1CCc2ccccc2C1=O)c1ccccc1O (stereo not drawn),nt,46*,nt,3,7,nt
Cc1cccc(NC(=O)c2ccccc2Br)n1,5,37,0,2,3,-1
CC(=O)CSc1ccc(-c2nc3ccccc3[nH]2)cn1,3,-19,-1,0,5,-3
CCOc1cc(C(=O)OC(C)C(=O)Nc2ncc(Cl)cc2Cl)ccc1OCC(=O)N1CCOCC1 (stereo not drawn),0,nt,44*,-4,-2,-2
CCC(=O)N1CC[C@@H]2[C@H](CO)Nc3ccc(C#Cc4cccnc4)cc3[C@@H]21,nt,-7,nt,nt,nt,-9
O=C(Nc1ccc2c3c(cccc13)CC2)c1ccco1,34,27,nt,nt,4,nt
Cc1scc(C(=O)N/N=C/c2ccsc2)c1C,58,nt,0,1,2,-13
C[C@H]1CN([C@@H](C)CO)S(=O)(=O)c2ccc(C#CCN(C)C)cc2O[C@H]1CN(C)C(=O)C1CCCCC1,nt,-4,0,nt,nt,1
